Laboratory results reported in PubChem BioAssay AID2778 (National Center for Advancing Translational Sciences (NCATS), 2010).
Results filed as inconclusive are left out. Active and inactive are the calls of the source. The call rests on the fitted dose curve; in most records, active means well fitted inhibition curve with a large enough effect; inconclusive means small, poorly fitted or top-dose-only effect, or effect the other way; inactive means flat fitted curve, though single readings scatter.

target: Menin (Homo sapiens) (UniProt O00255); assay: Confirmation of Inhibitors Targeting the Menin-MLL Interaction in MLL Related Leukemias: Confirmation in an HTRF (commercial TR-FRET) Assay using His-tagged menin and biotin-labeled MLL peptide; settings: His-menin / biotin-MLL peptide binding; series mostly up to 126 µM; activity change, negative = inhibition: at the top concentration
Summary of the method: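 HTRF: His6-menin (200 nM) and biotin-MLL-w.t. peptide (80 nM) preincubated 15 min, then compounds 1 hr at ambient, before Eu-cryptate anti-His (3.5 nM) and streptavidin-XL665 (10 nM) for 1 h; 50 mM Tris-HCl pH 7.5, 50 mM NaCl, 1 mM DTT, BSA.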
On the % scale 0 is the no-effect control and ±100 the full control effect; potency means the concentration at half of the fitted maximal effect.

Menin (Homo sapiens), sequence (O00255 whole entry, looked up): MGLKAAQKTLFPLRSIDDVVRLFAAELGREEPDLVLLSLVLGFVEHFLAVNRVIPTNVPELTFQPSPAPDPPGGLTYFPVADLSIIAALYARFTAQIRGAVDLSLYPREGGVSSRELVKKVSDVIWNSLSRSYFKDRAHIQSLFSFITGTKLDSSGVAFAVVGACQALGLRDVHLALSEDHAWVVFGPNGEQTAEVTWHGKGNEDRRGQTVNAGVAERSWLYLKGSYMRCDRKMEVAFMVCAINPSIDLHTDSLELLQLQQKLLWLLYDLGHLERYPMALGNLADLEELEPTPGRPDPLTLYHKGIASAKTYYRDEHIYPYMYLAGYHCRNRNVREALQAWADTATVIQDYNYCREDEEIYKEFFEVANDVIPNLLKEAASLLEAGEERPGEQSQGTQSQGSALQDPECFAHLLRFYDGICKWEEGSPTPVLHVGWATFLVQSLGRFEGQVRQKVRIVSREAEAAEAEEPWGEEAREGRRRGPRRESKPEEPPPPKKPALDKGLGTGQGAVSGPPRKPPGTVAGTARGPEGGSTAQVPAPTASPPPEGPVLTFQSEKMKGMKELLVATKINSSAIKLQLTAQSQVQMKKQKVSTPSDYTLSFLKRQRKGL

Row | SMILES | activity change, negative = inhibition | Potency
1 | CCOC(=O)N1CCN(Cc2nnc(-c3ccccc3C)o2)CC1 | 10.3% (inactive) | 
2 | O=C(CS)Nc1ccc2ccccc2c1 | -22.4% (inactive) | 
3 | Cc1ccc(NC(=O)C(C)N2C(=O)c3ccccc3C2=O)c(C)c1 (stereo unspecified) | 6.35% (inactive) | 
4 | O=C(Nc1cccn(Cc2c(Cl)cccc2Cl)c1=O)c1c(Cl)cccc1Cl | -10.9% [at 383 µM] (inactive) | 
5 | N=c1oc2ccccc2cc1-c1nc(-c2ccc(Cl)cc2)cs1 | -5.52% (inactive) | 
6 | Cc1cc2ccccc2nc1SCC(=O)Nc1nc(-c2ccccc2)cs1 | -6.54% [at 383 µM] (inactive) | 
7 | CC(=O)c1ccc2c(c1)N(CCCN1CCC(CCO)CC1)c1ccccc1S2 | 7.56% [at 62.9 µM] (inactive) | 
8 | c1ccc(-c2ccc(-c3csnn3)cc2)cc1 | -8.86% (inactive) | 
9 | CC(NC(=O)c1cnc2ccccc2n1)c1ccccc1 (stereo unspecified) | -5.38% [at 383 µM] (inactive) | 
10 | COc1ccc(C)cc1N(C(=O)c1snc(C(N)=O)c1N)C(C(=O)NC1CCCC1)c1ccc(F)cc1 (stereo unspecified) | -1.82% [at 383 µM] (inactive) | 
11 | Cc1ccc(C)n1-c1ccc(N(C)C)cc1 | 5.34% (inactive) | 
12 | c1ccc2c(c1)nc(N1CCOCC1)c1c3ccccc3[nH]c21 | -9.36% [at 383 µM] (inactive) | 
13 | CCOc1ccc(NC(=O)c2cccc(OC(=S)N3CCC(C)CC3)c2)cc1 | -5.98% (inactive) | 
14 | O=C(O)c1ccccc1NS(=O)(=O)c1cccc(-n2sc3ccccc3c2=O)c1 | -24.1% [at 383 µM] (inactive) | 
15 | NC(=NCCCCCCN=C(N)/N=C(\N)Nc1ccc(Cl)cc1)/N=C(\N)Nc1ccc(Cl)cc1 |  | 282 µM (active)
16 | COC(CSc1nc(N)c2c3c(sc2n1)CN(C)CC3)OC | 5.19% (inactive) | 
17 | Fc1ccccc1C1c2cccn2CCN1C(=S)Nc1ccc(Br)cc1 (stereo unspecified) | -15.8% (inactive) | 
18 | CCOC(=O)N1CCN(C(=O)c2oc3ccc(S(=O)(=O)N(CC)CC)cc3c2C)CC1 | -0.309% [at 383 µM] (inactive) | 

Row | SMILES | activity change, negative = inhibition | Potency
19 | O=S(=O)(c1ccc(-c2csc(Nc3ccc(Br)cc3)n2)cc1)N1CCCC1 | -9% [at 383 µM] (inactive) | 
20 | Cc1nc(C)c(-c2ccc(SCc3ccccc3F)nn2)s1 | 2.1% (inactive) | 
21 | CCCN(CCC)CCCNC(=O)c1cc2c(=O)[nH]c3ccccc3c2s1 | 5.66% (inactive) | 
22 | COc1ccc(C2=C(CN(C)C)C(c3ccccc3)c3ccccc3O2)cc1 (stereo unspecified) | 1.78% (inactive) | 
23 | COc1cnc(-c2ccccn2)nc1N(C)c1ccccc1 | 4.38% (inactive) | 
24 | O=C1C(SCCO)=C(SCCO)C(=O)c2ccccc21 |  | 39.8 µM (active)
25 | O=C(Nc1nnc(-c2ccccc2SCc2ccccc2)s1)Nc1ccccc1F | -20.5% (inactive) | 
26 | Cc1cnc(CNc2ccnc(-c3ccoc3)n2)cn1 | -2.59% [at 383 µM] (inactive) | 
27 | CCN(CC)c1nc(-c2ccc(C(=O)NN)cc2)nc(-c2ccc(C(=O)NN)cc2)n1 | -7.98% [at 383 µM] (inactive) | 
28 | C=C(C)[C@@H]1CC=C(CN2CCN(Cc3ccccc3)CC2)CC1 | 4.46% (inactive) | 
29 | O=C(O)c1cc(S(=O)(=O)O)cc(Nc2c3ccccc3nc3ccccc23)c1O | 3.8% [at 383 µM] (inactive) | 
30 | Cc1ccc2nc(-c3ccc(NC(=O)COC(=O)c4ccc(Br)o4)cc3)sc2c1 | -21.7% (inactive) | 
31 | COc1ccccc1CNCC(=O)Nc1ccc(C#N)cc1 | -1.25% [at 383 µM] (inactive) | 
32 | O=c1c2ccccc2nc(N/N=C/c2c(O)ccc3ccccc23)n1O | 1.63% [at 383 µM] (inactive) | 
33 | CC(=O)N1CCCc2cc(S(=O)(=O)N3CCCC(C(=O)N4CCN(c5ccccc5)CC4)C3)ccc21 (stereo unspecified) | -9.1% (inactive) | 
34 | COc1ccccc1/C=N/n1c(N)c(S(=O)(=O)c2cccs2)c2nc3ccccc3nc21 | -7.78% [at 383 µM] (inactive) | 
35 | O=[N+]([O-])c1ccc(S(=O)(=O)c2ccccc2)nc1 | 1.69% [at 383 µM] (inactive) | 
36 | Cc1cc2c(c(=O)n1Cc1ccccc1)C1O[C@](c3ccsc3)(Cc3cc(C#N)ccc31)O2 | -8.97% [at 31.5 µM] (inactive) | 
